Results filed as inconclusive are left out. Values without a mark were called inactive. Active and inactive are the calls of the source. Calls come from the whole dose curve; as a rule, active = well fitted cell-killing curve with a large enough effect in the repeat runs; inconclusive = weak or mixed curves, or effect the other way; inactive = no such curve, though single readings can be large or run the other way.
% is set by controls: 0 for no effect and ±100 for the full control effect.

The experiment in a line: qHTS assay to identify small molecule antagonists of the glucocorticoid receptor (GR) signaling pathway - cell viability counter screen (AID 720693). Note: nearly all actives have a fitted effect of over 55% in size. As to conditions: GR-bla HeLa viability, CellTiter-Glo luminescence, 18 h, with 5 nM dexamethasone present; series mostly up to 58.5 µM; viability change, negative = cytotoxic: at the top concentration. The source says: National Center for Advancing Translational Sciences [NCATS]
NIH Chemical Genomics Center [NCGC]
U.S. Environmental Protection Agency [EPA]
National Institutes of Environmental Health Sciences [NIEHS]
National Toxicology Program [NTP]
U.S. Food and Drug Administration [FDA]
The Glucocorticoid receptor (GR) is one of the members of the nuclear receptor family of ligand-dependent transcription factors. GR plays a critical role in carbohydrate, protein and lipid metabolisms and programmed cell death. CellSensor GR-bla HeLa cell line (Invitrogen) contains a beta-lactamase reporter gene under the control of the glucocorticoid response element stably integrated into HeLa cells, a cervical cancer cell line that expresses glucocorticoid receptor. The activation of the reporter gene under culture conditions can be detected by fluorescence intensity. This cell line has been used to screen the Tox21 10K compound library and to identify the compounds that inhibit the GR signaling. The cytotoxicity of the Tox21 compound library against the GR-bla HeLa cell line was tested in parallel by measuring the cell viability using CellTiter-Glo assay in the same wells.
Tox21 Assay Protocol Summary:
The GR-bla HeLa cells were dispensed at 1500 cells/5 ul/well in 1536-well black wall/clear bottom plates using a Multidrop Combi (ThermoFisher Scientific, Waltham, MA) dispenser. After the assay plates were incubated at a 37 C/5% CO2 incubator for 4 hours, 23 nL of compounds dissolved in DMSO, positive controls or DMSO only was transferred to the assay plate by a pintool station (Kalypsys, San Diego, CA), followed by addition of 1 uL of dexamethasone (5 nM, final concentration in the well). The plates were incubated at 37 C for 18 hours. After 1 uL of LiveBLAzerTM B/G FRET substrate was added using a Flying Reagent Dispenser (Aurora Discovery, San Diego, CA), the plates were incubated at room temperature (RT) for 2 hours, and fluorescence intensity was measured by an Envision plate reader (PerkinElmer, Shelton, CT). After measurement of bla assay, 3 ul CellTiter-Glo (Promega, Madison, WI) was added to measure the cytotoxicity and the plates were then incubated at RT for 30 min. The luminescence was measured using a ViewLux (Perkin Elmer) plate reader.
For the molecule `CCCCCC(=O)OCCc1ccccc1`, the “viability change, negative = cytotoxic” value is -0.511%.
Turning to `CC(CO)(CO)[N+](=O)[O-]`, the “viability change, negative = cytotoxic” value was 5.31%.
Consider `CC1OC1C1CCC2(C)OC2C1` (stereo not given), for which the “viability change, negative = cytotoxic” value was 1.4%.
On the same count and under the same terms, to `Clc1cc(Cl)c(Cl)nc1Cl` belongs -5.01%; to `CCCCOCCOC(=O)CCCCCCCCC(=O)OCCOCCCC`, -2.35%; to `CCCCCCCCN1CCCC1=O`, 3.5%.
Regarding `CC12CCC(C(=O)C1=O)C2(C)C` (stereo not given), the “viability change, negative = cytotoxic” value was 0.0057% [at 78.9 µM].
Take `CC(C)(C#N)Nc1nc(Cl)nc(NC2CC2)n1`: the “viability change, negative = cytotoxic” value is 19.3%.
In the case of `COc1ccnc(CS(=O)c2nc3cc(OC(F)F)ccc3[nH]2)c1OC` (stereo not given), the molecule was called inactive.
`C=COCC1CCC(COC=C)CC1` (stereo not given): the “viability change, negative = cytotoxic” value was 0.794%.
The same measure, in the same setting: the same measure for `CCOC(=O)C1=NOC(c2ccccc2)(c2ccccc2)C1`: 0.206%.
Still for that read-out and setting: the same measure for `CCCCCCCCCCCCSC`: 1.55%.
For the molecule `O=C1NC(=O)C2CC=CCC12` (stereo not given), the “viability change, negative = cytotoxic” value is -0.871%.
Take `O=C(O)CNC(=O)c1ccccc1`: the “viability change, negative = cytotoxic” value was 19.8%.
On to `CNCCO`, for which the “viability change, negative = cytotoxic” value is -8.35%.
As to `c1ccc(Cc2ccccc2)cc1`, the “viability change, negative = cytotoxic” value is 5.56%.
With `NC(CCC(=O)O)C(=O)O` (stereo not given), the “viability change, negative = cytotoxic” value was 0.75%.
Still for that read-out and setting: to `O=S(=O)(O)c1cc(O)c(O)c(S(=O)(=O)O)c1` belongs -2.53%; to `CN(C)CCCN(C)CCCN(C)C`, 0.32%; to `CCNS(=O)(=O)c1ccc(C)cc1`, 15.3% [at 78.9 µM].
For `NC(=O)Cc1cccc2ccccc12`, the “viability change, negative = cytotoxic” value was -0.969%.
For the molecule `CCCCc1ccc2c(n1)[C@@H](c1ccc(OC)cc1C[C@H](C)C(=O)O)[C@H](C(=O)O)[C@H]2c1ccc2c(c1)OCO2`, the “viability change, negative = cytotoxic” value is -7.08%.
Consider `C[C@@H]1CCC[C@H](C)N1`, for which the “viability change, negative = cytotoxic” value is 3.99% [at 27 µM].
As to `C[C@@H]1C[C@H]2[C@@H]3C[C@H](F)C4=CC(=O)C(Cl)=C[C@]4(C)[C@@]3(F)[C@@H](O)C[C@]2(C)[C@@]1(O)C(=O)CO`, the “viability change, negative = cytotoxic” value is 8.35%.
On the same count and under the same terms, to `CCCc1ncc(C[n+]2ccccc2C)c(N)n1` belongs -0.128% [at 27 µM].
On the same count and under the same terms, the same measure for `O=S(=O)(O)c1cccc(S(=O)(=O)O)c1`: 15.5%; for `C=CC(=O)OCCCl`: 0.878% [at 78.9 µM]; for `CC(C)C(=O)OC(=O)C(C)C`: 13.6%.
Consider `C[N+](C)(C)CCCCCCCCCC[N+](C)(C)C`, for which the “viability change, negative = cytotoxic” value was -3.3%.
Take `CCCCN(CCC(=O)OCC)C(C)=O`: the “viability change, negative = cytotoxic” value was -2.04%.
In the case of `CC(C)COC(=O)c1ccc(N)cc1`, the “viability change, negative = cytotoxic” value was 0.599%.
With `CCCC[N+](C)(CCCC)CCCC`, the “viability change, negative = cytotoxic” value is -1.29%.
Same read-out and setting: to `CC(C)(C)C(=O)Oc1ccc(S(=O)(=O)Nc2ccccc2C(=O)NCC(=O)O)cc1` belongs 2.02%; to `CCOC(=O)CCC(=O)OCC`, 2.43%; to `COC(=O)C1=C(C)NC(C)=C(C(=O)OC(C)C)C1c1cccc2nonc12` (stereo not given), 8.05% [at 27 µM].
On to `Nc1c2c(nc3c1CCC3)CCCC2`, for which the “viability change, negative = cytotoxic” value is 5.42%.
Still for that read-out and setting: to `CN(C)C(=O)Oc1cccc([N+](C)(C)C)c1` belongs -6.3%; to `Nc1ccncc1N`, -2.23%.
As for `CO[C@@]1(NC(=O)CSC[C@@H](N)C(=O)O)C(=O)N2C(C(=O)O)=C(CSc3nnnn3C)CS[C@@H]21`, the “viability change, negative = cytotoxic” value is 7.85%.
As for `O=C(c1ccccc1)C1(O)CCCCC1`, the “viability change, negative = cytotoxic” value was -1.1%.

Source of the values: PubChem BioAssay (Tox21).
